Records with an inconclusive call do not appear. Active and inactive are the calls of the source. Unless noted, the call rests on the fitted dose curve; in most records, active means well fitted curve in the direction sought with a large enough effect in the repeat runs; inconclusive means weak or mixed curves; inactive means no such curve, though single readings can be large; an effect the other way counts as inactive or inconclusive.
Experiments:
[1] = qHTS assay for small molecule agonists of the p53 signaling pathway (AID 651631; calls by dose curve; further: nearly all actives have a fitted effect of over 15% in size)
Method in brief: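 Stably transfected HCT-116 cells (beta-lactamase behind p53 response elements) get compounds after a 5 h settling period; 16 h later at 37 °C, FRET substrate is loaded and fluorescence read after 2 h.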

[2] = qHTS assay for small molecules that induce genotoxicity in human embryonic kidney cells expressing luciferase-tagged ATAD5 (AID 651632); further: nearly all actives have a fitted effect of over 15% in size
Method in brief: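 Cells were seeded at 2,000 per well, dosed with compound, and incubated 16 hr at 37C in 5% CO2. Luciferase activity was then quantified after a 30 min room-temperature incubation with Amplite.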

[3] = qHTS assay for small molecule agonists of the p53 signaling pathway - cell viability (AID 651633; calls by dose curve;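 further: p53RE-bla HCT reporter cells with a stable beta-lactamase p53 reporter; series mostly up to about 83 µM; nearly all actives have a fitted effect of over 30% in size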)
Method in brief: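 Viability counter-read: CellTiter-Glo luminescence (30 min, room temperature) in the same p53RE-bla plates. These plates had been exposed to compounds for 16 h at 37 C.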

[4] = qHTS assay for small molecules that induce genotoxicity in human embryonic kidney cells expressing luciferase-tagged ATAD5 - cell viability (AID 651634; calls by dose curve; further: nearly all actives have a fitted effect of over 25% in size)
Method in brief: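 Cells (HEK293T, luciferase-tagged ATAD5) are seeded at 2,000 per well, dosed with compound or DMSO vehicle, and incubated 15.5 hr at 37C and 5% CO2. CellTiter-Fluor is added for 30 min before fluorescence is measured.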

[5] = qHTS assay for small molecule disruptors of the mitochondrial membrane potential - cell viability (AID 720634; calls by dose curve;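 further: human HepG2 liver cancer cells; series mostly up to about 83 µM; nearly all actives have a fitted effect of over 20% in size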)
Method in brief: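 Cytotoxicity was measured by ATP quantitation in HepG2 wells that had first been treated with compound for 1 hr and stained with m-MPI dye; CellTiter-Glo incubation was 30 min at room temperature.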

[6] = qHTS assay for small molecule disruptors of the mitochondrial membrane potential (AID 720635)
Method in brief: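 Mitochondrial membrane potential tracked with Mito-MPS dye, red aggregates (ex 540/em 590 nm) against green monomers (ex 490/em 535 nm). Compound treatment 1 hr at 37C, dye 30 min in HepG2.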

[7] = qHTS assay to test for compound auto fluorescence at 590 nm (red) in HepG2 cells (AID 720674)
Method in brief: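 Red autofluorescence (Ex/Em 540/590 nm, Rose Bengal sodium equivalents) was measured in HepG2 cells, 2,000 per well in MEM plus 10% FBS, plated overnight at 37 C. Readings were taken 1 hr after adding 23 nL compound or DMSO, at 37 C and 5% CO2.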

[8] = qHTS assay to test for compound auto fluorescence at 535 nm (green) in HepG2 cells (AID 720675)
[9] = qHTS assay to test for compound auto fluorescence at 460 nm (blue) in HEK293 cells (AID 720678)
Method in brief: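 Auto fluorescence in the blue band was quantified as triamterene equivalency. HEK293 cells were seeded at 2,000/well, dosed after a 4-5 hr attachment, and kept overnight at 37C before the 405/460 nm reading.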

[10] = qHTS assay to test for compound auto fluorescence at 590 nm (red) in HEK293 cells (AID 720679)
Method in brief: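 Autofluorescence equivalency to Rose Bengal sodium, 540/590nm, in HEK293 cells exposed overnight to 23 nL compound per well.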
On the % scale 0 is the no-effect control and ±100 the full control effect.

CCCCCCCCCCCCCC
inactive: outcome [1] | Potency [2] | outcome [3] | Potency [4] | outcome [5] | Potency [6] | outcome [7] | outcome [8] | outcome [9] | outcome [10]

CNS(=O)(=O)CCc1ccc2[nH]cc(C3CCN(C)CC3)c2c1
inactive: outcome [1] | Potency [2] | outcome [3] | Potency [4] | outcome [5] | outcome [7] | outcome [8] | outcome [9] | outcome [10]

O=C1c2ccccc2C(=O)C1c1ccccc1
inactive: outcome [1] | Potency [2] | outcome [3] | Potency [4] | outcome [5] | fluorescence, relative to Rose Bengal [7] 0.709% [at 18.6 µM] | fluorescence, % of fluorescein control [8] 0.0928% [at 18.6 µM] | fluorescence, % of triamterene [9] -0.166% [at 18.6 µM] | fluorescence, % of fluorescent control [10] 0.0127% [at 18.6 µM]

CCc1ccc(C=O)cc1
inactive: outcome [1] | Potency [2] | outcome [3] | Potency [4] | outcome [5] | Potency [6] | outcome [7] | outcome [8] | outcome [10]

Cc1cc(C(C)(C)C)c(O)c(C)c1CC1=NCCN1
inactive: outcome [1] | Potency [2] | outcome [3] | Potency [4] | outcome [5] | Potency [6] | outcome [7] | outcome [8] | outcome [10]

CCCCCCCCC(=O)Cl
inactive: outcome [1] | Potency [2] | outcome [3] | Potency [4] | outcome [5] | outcome [7] | outcome [8] | outcome [9] | outcome [10]

O=C(O)c1cc(Cl)cc([N+](=O)[O-])c1Cl
inactive: outcome [1] | Potency [2] | outcome [3] | Potency [4] | outcome [5] | outcome [7] | outcome [8] | outcome [9] | outcome [10]

O=C(NCCc1c[nH]c2ccccc12)c1cccnc1
inactive: outcome [1] | Potency [2] | outcome [3] | Potency [4] | outcome [5] | outcome [7] | outcome [8] | outcome [9] | outcome [10]

O=C(O)Cc1ccc(Cl)cc1Cl
inactive: outcome [1] | Potency [2] | outcome [3] | Potency [4] | outcome [5] | outcome [7] | outcome [8] | outcome [9] | outcome [10]

C=C1CC/C=C(\C)CC[C@@H]2[C@@H]1CC2(C)C
inactive: outcome [1] | Potency [2] | outcome [3] | Potency [4] | outcome [5] | outcome [7] | outcome [8] | outcome [9] | outcome [10]

OCCCCC(O)CO (stereo unspecified)
inactive: outcome [1] | Potency [2] | outcome [3] | Potency [4] | outcome [5] | Potency [6] | outcome [7] | outcome [8] | outcome [10]

CC(C)CC(C)CC(C)CC(C)COC(=O)c1ccccc1C(=O)OCC(C)CC(C)CC(C)CC(C)C (stereo unspecified)
inactive: outcome [1] | Potency [2] | outcome [3] | Potency [4] | outcome [5] | outcome [7] | outcome [8] | outcome [9] | outcome [10]

CC(COC(C)(C)C)OCCCO (stereo unspecified)
inactive: outcome [1] | Potency [2] | outcome [3] | Potency [4] | outcome [5] | Potency [6] | outcome [7] | outcome [8] | outcome [10]

CCCCCOC(=O)CCC
inactive: outcome [1] | Potency [2] | outcome [3] | Potency [4] | outcome [5] | outcome [7] | outcome [8] | outcome [9] | outcome [10]

CN1C(C)(C)CCCC1(C)C
inactive: outcome [1] | Potency [2] | outcome [3] | Potency [4] | outcome [5] | Potency [6] | outcome [7] | outcome [8] | outcome [10]

CCCCCCCCC1CCC(=O)O1 (stereo unspecified)
inactive: outcome [1] | Potency [2] | outcome [3] | Potency [4] | outcome [5] | outcome [7] | outcome [8] | outcome [9] | outcome [10]

CC1COc2ccccc2N1 (stereo unspecified)
inactive: outcome [1] | Potency [2] | outcome [3] | Potency [4] | outcome [5] | outcome [7] | outcome [8] | outcome [9] | outcome [10]

Cc1cc2cc3c(C)cc(=O)oc3c(C)c2o1
inactive: outcome [1] | Potency [2] | outcome [3] | Potency [4] | outcome [5] | fluorescence, relative to Rose Bengal [7] 0.738% [at 18.6 µM] | fluorescence, % of fluorescein control [8] -0.0056% [at 18.6 µM] | fluorescence, % of triamterene [9] 1.9% [at 18.6 µM] | fluorescence, % of fluorescent control [10] 0.0391% [at 18.6 µM]

Nc1ccc2cc(S(=O)(=O)O)cc(O)c2c1
inactive: outcome [1] | Potency [2] | outcome [3] | Potency [4] | outcome [5] | Potency [6] | outcome [7] | outcome [8] | outcome [10]

CCCC/C=C/C=C\C=O
inactive: outcome [1] | Potency [2] | outcome [3] | Potency [4] | outcome [5] | outcome [7] | outcome [8] | outcome [9] | outcome [10]

O=C(O)C(=O)Cc1ccccc1
inactive: outcome [1] | Potency [2] | outcome [3] | Potency [4] | outcome [5] | outcome [7] | outcome [8] | outcome [9] | outcome [10]

Cc1ccc(S(=O)(=O)O)c(C)c1
inactive: outcome [1] | Potency [2] | outcome [3] | Potency [4] | outcome [5] | outcome [7] | outcome [8] | outcome [9] | outcome [10]

CCCCCCN
inactive: outcome [1] | Potency [2] | outcome [3] | Potency [4] | outcome [5] | outcome [7] | outcome [8] | outcome [9] | outcome [10]

CC(C)=CCOC(=O)c1ccccc1
inactive: outcome [1] | Potency [2] | outcome [3] | Potency [4] | outcome [5] | outcome [7] | outcome [8] | outcome [9] | outcome [10]

FC(F)(F)c1ccccc1-n1ccnc1
inactive: outcome [1] | Potency [2] | outcome [3] | Potency [4] | outcome [5] | Potency [6] | outcome [7] | outcome [8] | outcome [10]

Source: PubChem BioAssay (Tox21)
